Measured values as given in PubChem BioAssay (EPA / NIEHS).
“And” between values parts separate entries of the source, which are not always exact repeats. Identical values can stand only once. Records with an inconclusive call do not appear. The source holds several records for some structures; these can differ, active in one and inactive in another. The source made the active and inactive calls. How the source made its calls, unless noted: active means hit-call score of the fitted dose curve at least 0.9, where 1 is the maximum; inactive means score below 0.9.

Experiments:
[1] = molecular target: Bile acid receptor (Homo sapiens) (UniProt Q96RI1); experiment: OT_FXR_FXRSRC1_1440: Odyssey Thera (OT) 24-hour HEK293T Protein-Complementation Assay for Farnesoid X receptor/SRC-1 Co-activator (AID 2283384; active means hit-call score of the fitted dose curve at least 0.9, where 1 is the maximum)
Bile acid receptor (Homo sapiens), sequence (Q96RI1 whole entry, looked up, the tested form may be a part): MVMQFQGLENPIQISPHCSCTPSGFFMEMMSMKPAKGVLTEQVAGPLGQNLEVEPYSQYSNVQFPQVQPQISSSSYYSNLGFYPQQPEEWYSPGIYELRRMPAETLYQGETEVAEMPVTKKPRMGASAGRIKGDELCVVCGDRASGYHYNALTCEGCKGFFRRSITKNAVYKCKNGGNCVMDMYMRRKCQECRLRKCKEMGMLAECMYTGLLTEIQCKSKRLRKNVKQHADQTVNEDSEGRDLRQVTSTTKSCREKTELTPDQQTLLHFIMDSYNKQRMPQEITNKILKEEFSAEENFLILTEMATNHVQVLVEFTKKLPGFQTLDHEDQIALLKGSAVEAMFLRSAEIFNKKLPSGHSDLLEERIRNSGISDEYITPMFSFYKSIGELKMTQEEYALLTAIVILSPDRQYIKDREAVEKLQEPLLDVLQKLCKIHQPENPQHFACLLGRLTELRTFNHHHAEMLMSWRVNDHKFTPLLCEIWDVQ
Method in brief: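 Cell-based binding reporter: interaction of FXR with SRC-1 brings reporter fragments together, giving a fluorescence signal read 24 h after dosing of HEK293T cells.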

[2] = molecular target: Retinoic acid receptor RXR-alpha (Homo sapiens) (UniProt P19793); experiment: OT_NURR1_NURR1RXRa_0480: Odyssey Thera (OT) 8-hour HEK293T Protein Complementation Assay for Nurr1/retinoid X receptor (RXR) (AID 2283385; active means hit-call score of the fitted dose curve at least 0.9, where 1 is the maximum)
Retinoic acid receptor RXR-alpha (Homo sapiens), sequence (P19793 whole entry, looked up, the tested form may be a part): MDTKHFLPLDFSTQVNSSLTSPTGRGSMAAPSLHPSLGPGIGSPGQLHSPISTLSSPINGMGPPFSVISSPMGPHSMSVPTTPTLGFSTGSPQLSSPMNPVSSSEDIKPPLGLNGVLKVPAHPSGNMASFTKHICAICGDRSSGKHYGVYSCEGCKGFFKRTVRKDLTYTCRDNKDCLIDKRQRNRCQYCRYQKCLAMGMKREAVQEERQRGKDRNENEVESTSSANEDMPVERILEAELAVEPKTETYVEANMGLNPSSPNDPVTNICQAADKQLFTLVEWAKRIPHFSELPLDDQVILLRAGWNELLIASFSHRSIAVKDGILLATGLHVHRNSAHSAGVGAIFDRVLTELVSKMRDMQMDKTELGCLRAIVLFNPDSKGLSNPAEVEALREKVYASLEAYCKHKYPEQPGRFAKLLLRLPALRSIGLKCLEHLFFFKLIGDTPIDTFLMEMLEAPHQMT
Method in brief: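 Compounds are applied to HEK293T cells carrying Nurr1 and RXRα linked to reporter fragments. After 8 h, fluorescence intensity reports heterodimer formation, with DMSO as baseline.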

[3] = molecular target: Retinoic acid receptor RXR-alpha (Homo sapiens) (UniProt P19793); experiment: OT_NURR1_NURR1RXRa_1440: Odyssey Thera (OT) 24-hour HEK293T Protein Complementation Assay for Nurr1/retinoid X receptor (RXR) (AID 2283386; active means hit-call score of the fitted dose curve at least 0.9, where 1 is the maximum)
Method in brief: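 Measured as fluorescence from a reconstituted split reporter, this 24 h HEK293T complementation assay scores compound-induced gain of Nurr1/RXRα association relative to DMSO.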

[4] = molecular target: Peroxisome proliferator-activated receptor gamma (Homo sapiens) (UniProt P37231); experiment: OT_PPARg_PPARgSRC1_0480: Odyssey Thera (OT) 8-hour Protein-Complementation Assay for Peroxisome Proliferator-activated Receptor Gamma / SRC-1 Co-activator (AID 2283387; active means hit-call score of the fitted dose curve at least 0.9, where 1 is the maximum;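 further: nuclear to cytoplasmic split Venus YFP fluorescence ratio reporting PPARg SRC-1 interaction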)
Peroxisome proliferator-activated receptor gamma (Homo sapiens), sequence (P37231 whole entry, looked up, the tested form may be a part): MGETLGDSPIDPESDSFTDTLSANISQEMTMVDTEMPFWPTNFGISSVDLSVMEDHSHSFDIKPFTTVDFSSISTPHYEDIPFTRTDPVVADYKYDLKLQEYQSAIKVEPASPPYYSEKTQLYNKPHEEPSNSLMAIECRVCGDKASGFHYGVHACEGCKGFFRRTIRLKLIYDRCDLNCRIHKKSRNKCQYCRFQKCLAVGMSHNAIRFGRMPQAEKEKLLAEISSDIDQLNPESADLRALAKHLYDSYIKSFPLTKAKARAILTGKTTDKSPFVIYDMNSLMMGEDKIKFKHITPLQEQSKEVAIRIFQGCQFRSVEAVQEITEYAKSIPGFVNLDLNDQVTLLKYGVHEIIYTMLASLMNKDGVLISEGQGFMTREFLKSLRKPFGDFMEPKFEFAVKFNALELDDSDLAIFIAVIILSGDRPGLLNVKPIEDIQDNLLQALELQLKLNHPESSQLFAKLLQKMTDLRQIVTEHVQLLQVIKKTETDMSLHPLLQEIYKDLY
Method in brief: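 Split-YFP (IFP1/IFP2) PPARg/SRC-1 reporter, HEK293T, 37 °C, 5% CO2; 8 h compound; formaldehyde fix + Draq5; high-content imaging, N/C ratio, ≥350 cells/image, positive direction vs DMSO.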

[5] = molecular target: Peroxisome proliferator-activated receptor gamma (Homo sapiens) (UniProt P37231); experiment: OT_PPARg_PPARgSRC1_1440: Odyssey Thera (OT) 24-hour Protein-Complementation Assay for Peroxisome Proliferator-activated Receptor Gamma/ SRC-1 Co-activator (AID 2283388; active means hit-call score of the fitted dose curve at least 0.9, where 1 is the maximum;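 further: nuclear to cytoplasmic ratio of reconstituted Venus YFP fluorescence in fixed imaged cells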)
Method in brief: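 Transient HEK293T, YFP fragments 1-158/159-239 (mutant IFP1/IFP2) fused to PPARg/SRC-1; 24 h dosing; fix 4% formaldehyde, Draq5; Opera imaging 488/635 nm; N/C ratio, gain vs DMSO.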

[6] = CEETOX_H295R_11DCORT: CeeTox H295R High-throughput Steroidogenesis Assay for 11-Deoxycortisol (11DCORT) (AID 2283432); details: actives raise or lower the signal;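 on AC50: human adrenal H295R cells prestimulated with 10 µM forskolin for 48 h; 11-deoxycortisol secreted into the medium measured by LC-MS/MS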
Method in brief: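 Steroidogenesis in human H295R cells: 48 h chemical exposure after forskolin priming, 11-deoxycortisol measured by LC-MS/MS.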

[7] = CEETOX_H295R_OHPREG: CeeTox H295R High-throughput Steroidogenesis Assay for OH-Pregnenolone (OHPREG) (AID 2283434); details: actives raise or lower the signal
Method in brief: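 H295R cells pre-stimulated 48 h with 10 uM forskolin, then exposed 48 h to chemical in 0.1% DMSO. 17alpha-hydroxypregnenolone in medium quantified by MTBE extraction and HPLC-MS/MS; bidirectional fit versus DMSO, viability checked by MTT.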

[8] = CEETOX_H295R_OHPROG: CeeTox H295R High-throughput Steroidogenesis Assay for OH-Progesterone (OHPROG) (AID 2283435); details: actives raise or lower the signal;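 on AC50: human adrenal H295R cells primed 48 h with 10 µM forskolin; 17alpha-hydroxyprogesterone secreted into medium measured by HPLC-MS/MS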
Method in brief: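 Secreted 17alpha-hydroxyprogesterone is read by tandem MS from media of forskolin-primed H295R cells dosed with chemical for 48 h. Activity is fitted in both directions against DMSO baseline; cytotoxic concentrations are re-tested diluted.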

[9] = CEETOX_H295R_CORTISOL: CeeTox H295R High-throughput Steroidogenesis Assay for Cortisol (AID 2283438); details: actives raise or lower the signal;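 further: cortisol secreted into medium quantified by LC-MS/MS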
Method in brief: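 Human adrenocortical H295R cells (passage ≤10) received test chemicals for 48 h after forskolin priming. Secreted cortisol was measured by LC-MS/MS.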

[10] = CEETOX_H295R_DOC: CeeTox H295R High-throughput Steroidogenesis Assay for DOC (AID 2283439); details: actives raise or lower the signal
Method in brief: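 Secreted DOC was quantified from H295R media by HPLC-MS/MS after 48 h chemical exposure following 48 h forskolin (10 uM) prestimulation. Values were fitted in both directions relative to DMSO, the negative control and baseline.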

[11] = CEETOX_H295R_PROG: CeeTox H295R High-throughput Steroidogenesis Assay for Progesterone (PROG) (AID 2283442); details: actives raise or lower the signal;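 on AC50: human H295R adrenal cells primed with 10 µM forskolin before dosing; progesterone secreted into medium by H295R cells measured by HPLC-MS/MS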
Method in brief: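 Adrenal H295R line, forskolin-stimulated (10 uM, 48 h) before dosing. 48 h exposure, 0.1% DMSO vehicle. Secreted progesterone by reverse-phase HPLC with ESI+ MS/MS quantification; DMSO-normalised bidirectional curve fit.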

[12] = read-out: Tumor necrosis factor receptor superfamily member 6 (Homo sapiens) (UniProt P25445); experiment: LTEA_HepaRG_FAS: Life Technologies and Expression Analysis (LTEA) Assay for Fas cell surface death receptor (FAS) using HepaRG (AID 2283447); details: mRNA level, 48 h; actives raise or lower the signal
Method in brief: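 Differentiated HepaRG cells in serum-free induction medium were exposed 48 h to 8 half-log concentrations up to 100 uM in 0.5% DMSO, in duplicate. FAS mRNA was measured by qRT-PCR normalised to ACTB, GAPDH and POLR2A; bidirectional fit versus DMSO.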

[13] = read-out: Fatty acid synthase (Homo sapiens) (UniProt P49327); experiment: LTEA_HepaRG_FASN: Life Technologies and Expression Analysis (LTEA) Assay for Fatty Acid Synthase (FASN) using HepaRG (AID 2283448); details: mRNA level, 48 h; actives raise or lower the signal;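 on AC50: differentiated human HepaRG liver cells in serum-free induction medium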
Method in brief: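 Transcript-level assay: HepaRG liver cells are treated for 48 h across an eight-point range topping at 100 uM, and FASN mRNA, normalized to three housekeeping genes, is compared with DMSO controls in both directions.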

[14] = read-out: Cyclin D2 (CCND2), CCND2 (gene 894); experiment: LTEA_HepaRG_CCND2: Life Technologies and Expression Analysis (LTEA) Assay for Cyclin D2 (CCND2) using HepaRG (AID 2283449); details: mRNA level, 48 h; actives raise or lower the signal;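 further: CCND2 transcript measured by TaqMan qRT-PCR and normalised to three housekeeping genes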
Method in brief: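 Chemicals in 0.5% DMSO, eight half-log concentrations from 100 uM top, were applied in duplicate for 48 h to human HepaRG cells in serum-free induction medium. CCND2 mRNA by TaqMan qRT-PCR, normalised to ACTB/GAPDH/POLR2A; bidirectional fit versus DMSO.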

[15] = read-out: Cyclin D1 (CCND1), CCND1 (gene 595); experiment: LTEA_HepaRG_CCND1: Life Technologies and Expression Analysis (LTEA) Assay for Cyclin D1 (CCND1) using HepaRG (AID 2283451); details: mRNA level, 48 h; actives raise or lower the signal;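 on AC50: differentiated human HepaRG liver cells in serum-free induction medium; TaqMan qRT-PCR transcript level normalised to ACTB GAPDH and POLR2A housekeeping genes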
Method in brief: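 Human liver HepaRG line; 48 h dosing, 8 conc. ≤100 uM, 0.5% DMSO; TaqMan qRT-PCR mRNA, 3 housekeeping genes; bidirectional curve fit vs DMSO.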

[16] = read-out: catalase (CAT), CAT (gene 847); experiment: LTEA_HepaRG_CAT: Life Technologies and Expression Analysis (LTEA) Assay for catalase (CAT) using HepaRG (AID 2283452); details: mRNA level, 48 h; actives raise or lower the signal;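 on AC50: TaqMan qRT-PCR signal normalized to ACTB GAPDH and POLR2A housekeeping genes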
Method in brief: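 HepaRG cells in serum-free induction medium, 0.5% DMSO vehicle, exposed 48 h in duplicate over 8 half-log concentrations from 100 uM. CAT mRNA measured by qRT-PCR, normalized to ACTB, GAPDH, POLR2A; bidirectional fit versus DMSO.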

[17] = CEETOX_H295R_ESTRADIOL: CeeTox H295R High-throughput Steroidogenesis Assay for Estradiol (AID 2283440); details: actives raise or lower the signal;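 further: estradiol secreted into medium quantified by LC-MS/MS after dansyl derivatisation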
Method in brief: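 Following OECD 456 with minor changes, H295R cells received 10 uM forskolin for 48 h and then test chemical for 48 h. Hormone output was read by HPLC-MS/MS, with cytotoxic concentrations diluted until MTT viability reached ≥70%.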

[18] = CEETOX_H295R_ESTRONE: CeeTox H295R High-throughput Steroidogenesis Assay for Estrone (AID 2283441); details: actives raise or lower the signal;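 further: estrone secreted into medium measured by LC-MS/MS after dansyl derivatization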
Method in brief: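 H295R cells; 48 h forskolin (10 uM) prestimulation; 48 h compound exposure, 0.1% DMSO final. Medium estrone: MTBE extraction, dansyl derivatization, HPLC-MS/MS. Bidirectional fit vs DMSO.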

[19] = CEETOX_H295R_ANDR: CeeTox H295R High-throughput Steroidogenesis Assay for Androstenedione (ANDR) (AID 2283436); details: actives raise or lower the signal;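 further: human H295R adrenal cells exposed for 48 h with androstenedione measured in medium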
Method in brief: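 H295R cells, following OECD 456 with minor changes, exposed to chemicals for 48 h. Androstenedione in the medium was quantified by HPLC-MS/MS after MTBE extraction. Fitting was bidirectional versus DMSO; chemicals were diluted until MTT viability was ≥70%.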

[20] = read-out: Cyclin Dependent Kinase Inhibitor 1A (CDKN1A), CDKN1A (gene 1026); experiment: LTEA_HepaRG_CDKN1A: Life Technologies and Expression Analysis (LTEA) Assay for Cyclin Dependent Kinase Inhibitor 1A (CDKN1A) using HepaRG (AID 2283450); details: mRNA level, 48 h; actives raise or lower the signal
Method in brief: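 Cryopreserved HepaRG cells were plated and cultured 48 h, then switched to serum-free induction medium. Chemicals (eight half-log concentrations, top 100 uM, 0.5% DMSO) were applied for 48 h. Lysates underwent qRT-PCR for CDKN1A with housekeeping normalization.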

Measured: AC50

Fatty acid synthase (Homo sapiens), sequence (P49327 whole entry, looked up): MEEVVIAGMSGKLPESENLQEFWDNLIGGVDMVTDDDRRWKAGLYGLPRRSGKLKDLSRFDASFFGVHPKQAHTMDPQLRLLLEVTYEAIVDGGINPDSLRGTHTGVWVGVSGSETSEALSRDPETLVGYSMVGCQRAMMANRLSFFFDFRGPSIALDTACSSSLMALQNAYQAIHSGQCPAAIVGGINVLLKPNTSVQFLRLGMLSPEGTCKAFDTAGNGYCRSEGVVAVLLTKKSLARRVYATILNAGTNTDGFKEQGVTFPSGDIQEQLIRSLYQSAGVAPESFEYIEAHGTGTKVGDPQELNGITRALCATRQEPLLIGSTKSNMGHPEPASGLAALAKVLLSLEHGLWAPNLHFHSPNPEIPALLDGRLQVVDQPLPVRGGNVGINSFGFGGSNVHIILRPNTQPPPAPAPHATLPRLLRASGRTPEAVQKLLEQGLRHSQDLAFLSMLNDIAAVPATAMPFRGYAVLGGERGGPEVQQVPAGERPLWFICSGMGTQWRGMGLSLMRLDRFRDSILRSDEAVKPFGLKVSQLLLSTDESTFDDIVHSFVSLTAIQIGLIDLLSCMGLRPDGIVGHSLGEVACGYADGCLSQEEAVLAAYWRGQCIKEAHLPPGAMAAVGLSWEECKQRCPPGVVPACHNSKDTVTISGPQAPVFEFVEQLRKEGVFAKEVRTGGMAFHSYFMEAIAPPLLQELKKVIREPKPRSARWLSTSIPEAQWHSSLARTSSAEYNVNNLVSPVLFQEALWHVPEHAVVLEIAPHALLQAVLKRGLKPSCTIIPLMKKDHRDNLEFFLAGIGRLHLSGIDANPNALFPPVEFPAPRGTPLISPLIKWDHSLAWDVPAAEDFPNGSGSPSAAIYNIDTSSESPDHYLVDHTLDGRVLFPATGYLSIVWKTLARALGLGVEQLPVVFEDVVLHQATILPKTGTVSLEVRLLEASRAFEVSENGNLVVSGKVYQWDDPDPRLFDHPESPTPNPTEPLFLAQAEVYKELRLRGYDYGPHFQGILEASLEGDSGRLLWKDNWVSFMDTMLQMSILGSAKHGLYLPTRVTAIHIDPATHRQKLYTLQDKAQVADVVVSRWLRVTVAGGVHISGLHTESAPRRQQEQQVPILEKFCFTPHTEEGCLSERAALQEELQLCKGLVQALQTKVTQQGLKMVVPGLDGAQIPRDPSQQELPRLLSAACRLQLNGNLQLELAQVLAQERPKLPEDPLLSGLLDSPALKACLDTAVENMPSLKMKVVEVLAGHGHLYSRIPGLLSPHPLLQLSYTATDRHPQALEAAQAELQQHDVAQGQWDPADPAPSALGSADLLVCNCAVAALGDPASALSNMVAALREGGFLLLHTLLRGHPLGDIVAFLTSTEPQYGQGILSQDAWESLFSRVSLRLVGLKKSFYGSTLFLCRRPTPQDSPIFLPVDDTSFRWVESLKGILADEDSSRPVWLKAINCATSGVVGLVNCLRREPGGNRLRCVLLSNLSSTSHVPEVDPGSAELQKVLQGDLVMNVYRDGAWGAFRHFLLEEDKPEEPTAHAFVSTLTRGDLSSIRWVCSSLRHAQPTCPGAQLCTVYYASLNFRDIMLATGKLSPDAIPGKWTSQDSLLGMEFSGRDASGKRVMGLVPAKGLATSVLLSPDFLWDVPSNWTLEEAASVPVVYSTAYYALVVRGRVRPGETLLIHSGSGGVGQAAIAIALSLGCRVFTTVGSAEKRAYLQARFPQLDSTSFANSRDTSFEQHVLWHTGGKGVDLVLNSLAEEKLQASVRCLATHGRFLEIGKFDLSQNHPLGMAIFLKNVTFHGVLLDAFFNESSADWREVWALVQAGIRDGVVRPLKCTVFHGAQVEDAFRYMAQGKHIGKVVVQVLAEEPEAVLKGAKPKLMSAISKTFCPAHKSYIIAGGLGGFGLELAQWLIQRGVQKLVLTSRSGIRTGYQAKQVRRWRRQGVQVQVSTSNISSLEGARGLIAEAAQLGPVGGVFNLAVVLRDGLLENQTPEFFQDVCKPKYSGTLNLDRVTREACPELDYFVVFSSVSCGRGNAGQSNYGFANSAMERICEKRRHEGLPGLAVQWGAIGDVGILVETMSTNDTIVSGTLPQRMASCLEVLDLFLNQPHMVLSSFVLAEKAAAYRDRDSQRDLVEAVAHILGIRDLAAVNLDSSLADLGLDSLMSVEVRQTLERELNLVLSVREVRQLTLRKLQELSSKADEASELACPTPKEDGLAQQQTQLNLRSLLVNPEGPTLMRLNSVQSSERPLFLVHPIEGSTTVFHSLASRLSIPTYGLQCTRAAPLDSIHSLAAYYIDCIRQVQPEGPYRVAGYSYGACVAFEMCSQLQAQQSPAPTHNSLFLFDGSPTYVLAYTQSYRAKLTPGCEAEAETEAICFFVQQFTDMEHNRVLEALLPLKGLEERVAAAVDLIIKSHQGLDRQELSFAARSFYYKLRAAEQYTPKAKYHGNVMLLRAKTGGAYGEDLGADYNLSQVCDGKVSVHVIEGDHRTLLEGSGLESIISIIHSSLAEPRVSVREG

Nc1ccn([C@@H]2O[C@H](CO)[C@@H](O)[C@@H]2O)c(=O)n1
inactive: [1] | [2] | [3] | [4] | [5] | [6] | [7] | [8] | [9] | [10] | [11] | [12] | [13] | [14] | [15] | [16]

CC(C)c1nnc2ccc(-c3ocnc3-c3cc(F)ccc3F)cn12
inactive: [1] | [2] | [3] | [4] | [6] | [7] | [8] | [9] | [10] | [17] | [18] | [11] | [12] | [15]
active: [13] 50 µM | [16] 50 µM

Cc1ncc([C@@H](CCCCCCc2ccc3c(n2)NCCC3)CC(=O)O)cn1
inactive: [1] | [2] | [3] | [4] | [5] | [7] | [18] | [12] | [13] | [14] | [15] | [16]
active: [4] 12.4 µM | [11] 12.5 µM

CCCCC(CC)C(=O)OCCOCCOCCOC(=O)C(CC)CCCC (stereo unspecified)
inactive: [2] | [3] | [4] | [5] | [6] | [7] | [8] | [19] | [9] | [10] | [17] | [18] | [11] | [12] | [13] | [15] | [16]

CC[C@H](C)C(=O)O[C@H]1C[C@H](O)C=C2C=C[C@H](C)[C@H](CC[C@@H](O)C[C@@H](O)CC(=O)O)[C@H]21
inactive: [2] | [3] | [4] | [5] | [9] | [17] | [18] | [12] | [14] | [20] | [15] | [16]
active: [6] 5.33 µM | [7] 1.06 µM | [8] 5.55 µM | [10] 2.7 µM | [11] 0.949 µM | [13] 3.08 µM

COc1cc(C(C)C)c2c(c1)S(=O)(=O)N(COc1cc(=O)n3cccc(OCCN4CCCCC4)c3n1)C2=O
inactive: [3] | [4] | [5] | [12] | [20]
active: [1] 19.3 µM | [2] 3.02 µM and 4 µM | [3] 2.9 µM | [13] 20.7 µM | [15] 19.4 µM | [16] 19.4 µM

c1ccc2cc3ccccc3cc2c1
inactive: [1] | [2] | [4] | [5] | [12] | [13] | [14] | [20] | [15] | [16]
active: [3] 72.7 µM

CCCCCCCCCC
inactive: [1] | [2] | [3] | [4] | [12] | [13] | [14] | [20] | [15] | [16]

NC(=O)N(O)[C@@H]1COc2cc(OCc3ccccc3)ccc21
inactive: [1] | [2] | [3] | [4] | [12] | [13] | [14] | [15] | [16]

Cc1ccc(S(=O)(=O)NC(=O)NN2CCCCCC2)cc1
inactive: [2] | [3] | [4] | [5] | [12] | [13] | [14] | [15] | [16]

CCN(CC)C(=S)SSC(=S)N(CC)CC
inactive: [1] | [4] | [6] | [7] | [8] | [19] | [9] | [10] | [17] | [18] | [11] | [12] | [13] | [14] | [15] | [16]

Cn1c(=O)c2[nH]cnc2n(C)c1=O
inactive: [1] | [2] | [3] | [4] | [12] | [13] | [14] | [15] | [16]

c1ccc2c(c1)-c1cccc3c1c-2cc1ccccc13
active: [3] 11.2 µM | [6] 2.55 µM | [7] 2 µM | [8] 3.71 µM | [10] 1.84 µM | [13] 13.7 µM | [15] 5.32 µM | [16] 15.1 µM
inactive: [2] | [3] | [4] | [9] | [17] | [18] | [12] | [14]

CCCCCCCCCCCCCCO
inactive: [2] | [3] | [4] | [7] | [8] | [17] | [18] | [11] | [12] | [13] | [14] | [15] | [16]
active: [3] 74.3 µM
